Experiment [1] can be described thus: Wnt pathway potentiators raising nuclear beta-catenin – imaging, WNT3A-conditioned medium, mouse C2C12, NPC library, primary screen (AID 1117326; in the data active = nuclear beta-catenin stimulation mostly above about 4.2%, no sharp cut-off; inactive = mostly below about 10%). The conditions noted are these: stronger effect = higher value.
A short description of experiment [2]: stimulators of insulin release from INS-1E, primary screen, cell-based, 5 mM glucose, NPC library (AID 1117329;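 active = compound raises insulin release from rat beta cells at 5 mM glucose, no numeric limit stated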). The note with it: rat INS-1E insulin secretion, at 10 µM, stronger effect = higher value.
A short description of experiment [3]: growth inhibition of GSK3B-pretreated HCT116 cells – cell-based, CellTiter-Glo, 0.2 to 20 µM (AID 1117336;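 active = compounds lowering colon cancer cell viability after pretreatment blocking the GSK3B kinase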). The note with it: HCT116 viability after GSK3B inhibitor, at 20 µM, stronger effect = higher value.
The nature of experiment [4]: inhibition of endothelial tube formation, primary screen, imaging, VEGF stimulated, CD31 staining, tube area, NPC library (AID 1117340;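 active = compound that reduces growth-factor-driven endothelial tube area in a mixed cell culture, no cutoff stated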). The conditions noted are these: VEGF-stimulated ADSC/ECFC co-culture, at 10 µM, stronger effect = higher value.
Experiment [5] can be described thus: GLP1 release stimulators, primary, NCI-H716, NPC library (AID 1117341;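 active = compound raises GLP1 secretion from the human gut endocrine cells, with no numeric limit stated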). The conditions noted are these: NCI-H716 cells, at 10 µM, stronger effect = higher value.
A short description of experiment [6]: HCT116 colon cancer cell growth inhibition, primary screen, CellTiter-Glo luminescence, NPC library (AID 1117342;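 active = compounds that lower survival of HCT116 colon cancer cells in the luminescence readout, no numeric limit stated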). The conditions noted are these: at 20 µM (top of the series).
Experiment [7] in a line: reduced SW480 viability measured with CellTiter-Glo, NPC library, primary (AID 1117343;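 active = compounds that lower viability of the colon cancer cells in the luminescence readout, with no numeric limit stated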). The conditions noted are these: CellTiter-Glo luminescence; at 20 µM (top of the series).
Experiment [8] in a line: NPC library primary testing for decreased DLD-1 cell viability via CellTiter-Glo (AID 1117346;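 active = compounds that lower survival of DLD-1 colon cancer cells in the luminescence readout, no cutoff given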). The note with it: DLD-1 viability, CellTiter-Glo luminescence; at 20 µM (top of the series).
The target of experiment [9] is 6-phosphogluconate dehydrogenase, decarboxylating (Homo sapiens) (UniProt P52209). Nature of the experiment: inhibition of human phosphogluconate dehydrogenase – biochemical, recombinant enzyme, NADPH absorbance, primary screen (AID 1159550;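 active = at least 20% inhibition of 6-phosphogluconate dehydrogenase activity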). The note with it: recombinant 6PGD, NADPH absorbance 341 nm; at 10 µM; stronger effect = higher value.
Sequence of 6-phosphogluconate dehydrogenase, decarboxylating (Homo sapiens) (P52209 whole entry, looked up): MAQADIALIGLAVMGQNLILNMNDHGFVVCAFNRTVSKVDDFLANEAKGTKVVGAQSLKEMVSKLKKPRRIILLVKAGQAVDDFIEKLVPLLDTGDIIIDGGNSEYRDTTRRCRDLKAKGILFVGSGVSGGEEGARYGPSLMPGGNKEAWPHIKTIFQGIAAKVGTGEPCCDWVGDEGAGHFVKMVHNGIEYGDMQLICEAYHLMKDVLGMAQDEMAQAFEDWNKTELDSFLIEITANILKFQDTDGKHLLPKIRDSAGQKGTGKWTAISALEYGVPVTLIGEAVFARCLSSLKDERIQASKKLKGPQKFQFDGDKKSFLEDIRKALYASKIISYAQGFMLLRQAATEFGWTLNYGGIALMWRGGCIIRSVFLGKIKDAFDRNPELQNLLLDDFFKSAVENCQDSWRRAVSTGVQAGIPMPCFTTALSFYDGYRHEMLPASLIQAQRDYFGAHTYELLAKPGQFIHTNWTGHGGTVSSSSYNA
Experiment [10] is described as follows: modulation of C. elegans fzo-1 (AID 1259413; call rule not given here;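 also: fzo-1 mutant C. elegans worms in liquid wells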). The note with it: C. elegans fzo-1 modulator screen, mean read-out; stronger effect = higher value.
Experiment [11] can be described thus: EMT-state selective cytotoxicity in co-culture – imaging, PC-3E GFP, TEM4-18 mCherry, primary screen (AID 1345086;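 active = compounds killing one labelled cell type while sparing the other, by normalised counts and ratio limits, not self-fluorescent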;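 as to all read-outs here: cells exposed to compound for 72 h before imaging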;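 as to red/green cell ratio (normalised): normalised mesenchymal count divided by normalised epithelial count so high means epithelial killing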). The note with it: PC-3E GFP / TEM4-18 mCherry co-culture, imaging cell counts, at 1 µM; for red/green cell ratio (normalised): actives lie on both sides, counts scaled to control wells, 1 = unselective.
Experiment [12] in a line: MELAS cybrid and Rieske KO viability enhancers – cell-based, MELAS cybrids, Rieske KO mouse fibroblasts, CellTiter-Glo, primary screen (AID 1508586;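 active = mean z-score across replicates of 1.96 or higher in either the MELAS or the Rieske mutant cell line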;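 also: z relative to plate mean and SD of compound and empty wells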). The note with it: low glucose.
For experiment [13], the target named is NAD(+) hydrolase SARM1 (Homo sapiens) (UniProt Q6SZW1). Nature of the experiment: blocking NAD cleavage by SARM1 SAM-TIR – cell lysate, NAD-Glo luminescence (AID 1508614;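 active = compound whose remaining NAD level is above about 45 nM, limit read from the data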;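 also: higher remaining NAD means stronger inhibition of SARM1 NADase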). The conditions noted are these: SAM-TIR HEK293T lysate NADase, at 1 µM, stronger effect = higher value.
Sequence of NAD(+) hydrolase SARM1 (Homo sapiens) (Q6SZW1 whole entry, looked up, the tested form may be a part): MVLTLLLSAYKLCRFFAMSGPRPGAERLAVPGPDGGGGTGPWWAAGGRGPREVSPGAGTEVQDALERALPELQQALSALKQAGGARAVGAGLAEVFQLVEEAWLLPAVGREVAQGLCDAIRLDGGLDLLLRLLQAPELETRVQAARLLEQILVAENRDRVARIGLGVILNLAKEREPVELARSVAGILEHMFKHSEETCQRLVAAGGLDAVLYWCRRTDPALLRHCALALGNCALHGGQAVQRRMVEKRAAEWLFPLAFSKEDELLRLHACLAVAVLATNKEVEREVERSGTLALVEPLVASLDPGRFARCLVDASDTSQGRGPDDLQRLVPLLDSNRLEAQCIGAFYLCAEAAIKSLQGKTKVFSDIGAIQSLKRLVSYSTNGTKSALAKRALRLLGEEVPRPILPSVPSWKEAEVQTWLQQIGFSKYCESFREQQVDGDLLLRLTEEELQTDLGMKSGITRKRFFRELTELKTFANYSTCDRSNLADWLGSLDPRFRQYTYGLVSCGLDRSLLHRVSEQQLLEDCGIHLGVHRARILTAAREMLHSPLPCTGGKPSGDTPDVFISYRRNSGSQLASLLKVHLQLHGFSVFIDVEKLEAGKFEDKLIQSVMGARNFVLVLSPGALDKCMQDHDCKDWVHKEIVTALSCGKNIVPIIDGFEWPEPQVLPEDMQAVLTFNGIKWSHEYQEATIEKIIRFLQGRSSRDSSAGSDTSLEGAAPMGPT
In experiment [14] the target is Mitogen-activated protein kinase 7 (Homo sapiens) (UniProt Q13164). Nature of the experiment: Gal4-ERK5 driven luciferase induction – cell-based, HTS, primary screen (AID 1508626;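 active = luciferase signal above three times the same-plate solvent-only control wells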;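 also: luciferase driven by Gal4-ERK5 fusion binding five Gal4 sites before minimal TATA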). The conditions noted are these: HeLa Gal4-ERK5 transactivation, 18 h, at 5 µM, stronger effect = higher value.
Sequence of Mitogen-activated protein kinase 7 (Homo sapiens) (Q13164 whole entry, looked up, the tested form may be a part): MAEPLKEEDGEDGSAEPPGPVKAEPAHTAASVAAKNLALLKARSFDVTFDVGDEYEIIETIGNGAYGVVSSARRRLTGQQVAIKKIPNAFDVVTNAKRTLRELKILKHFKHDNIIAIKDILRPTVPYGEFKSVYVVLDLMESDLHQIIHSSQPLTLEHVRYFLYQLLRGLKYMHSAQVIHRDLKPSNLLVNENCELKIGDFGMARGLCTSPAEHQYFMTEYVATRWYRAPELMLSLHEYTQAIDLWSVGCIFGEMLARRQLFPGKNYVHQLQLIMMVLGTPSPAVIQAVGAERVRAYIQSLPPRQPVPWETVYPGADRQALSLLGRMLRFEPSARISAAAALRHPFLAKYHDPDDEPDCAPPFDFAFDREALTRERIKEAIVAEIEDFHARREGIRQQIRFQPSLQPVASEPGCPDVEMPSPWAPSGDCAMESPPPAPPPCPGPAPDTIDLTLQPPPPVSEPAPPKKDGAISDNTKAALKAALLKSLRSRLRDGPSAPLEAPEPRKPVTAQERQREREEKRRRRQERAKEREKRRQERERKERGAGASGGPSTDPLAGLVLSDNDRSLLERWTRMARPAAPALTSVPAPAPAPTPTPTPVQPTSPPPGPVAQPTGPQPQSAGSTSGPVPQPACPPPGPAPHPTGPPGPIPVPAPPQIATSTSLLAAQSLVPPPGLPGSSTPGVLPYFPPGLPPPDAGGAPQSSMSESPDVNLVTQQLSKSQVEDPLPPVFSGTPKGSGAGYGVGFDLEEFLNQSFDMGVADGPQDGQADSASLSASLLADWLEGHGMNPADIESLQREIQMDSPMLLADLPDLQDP
In experiment [15] the test system is F380Y. Nature of the experiment: BK channel mutant inhibitors and activators – cell-based, U2OS BacMam, thallium flux, beta subunits, selectivity assay, profiling panel (AID 1259406).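 Also: initial slope of Thallos dye fluorescence rise after thallium is added; log ratio against the mean of 0.3% DMSO vehicle wells on the same plate.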 The note with it: U2OS BacMam BK variants, at 30 µM.
Experiment [16] relates to F380Y/beta1. The description is as above. The conditions noted are these: U2OS BacMam BK variants, at 30 µM.
Experiment [17] deals with F380Y/beta2Delta. Described as above. The note with it: U2OS BacMam BK variants, at 30 µM.
Experiment [18] deals with F380Y/beta4. The description is as above. The conditions noted are these: U2OS BacMam BK variants, at 30 µM.
For experiment [19], the target named is Calcium-activated potassium channel subunit alpha-1 (Homo sapiens) + Leucine-rich repeat-containing protein 26 (Homo sapiens) (UniProt Q12791+Q2I0M4). The description is as above. The conditions noted are these: U2OS BacMam BK variants, F380Y/Slo1WT/gamma1, at 30 µM.
Sequence of Calcium-activated potassium channel subunit alpha-1 (Homo sapiens) + Leucine-rich repeat-containing protein 26 (Homo sapiens) (Q2I0M4 whole entry, looked up, one chain of several): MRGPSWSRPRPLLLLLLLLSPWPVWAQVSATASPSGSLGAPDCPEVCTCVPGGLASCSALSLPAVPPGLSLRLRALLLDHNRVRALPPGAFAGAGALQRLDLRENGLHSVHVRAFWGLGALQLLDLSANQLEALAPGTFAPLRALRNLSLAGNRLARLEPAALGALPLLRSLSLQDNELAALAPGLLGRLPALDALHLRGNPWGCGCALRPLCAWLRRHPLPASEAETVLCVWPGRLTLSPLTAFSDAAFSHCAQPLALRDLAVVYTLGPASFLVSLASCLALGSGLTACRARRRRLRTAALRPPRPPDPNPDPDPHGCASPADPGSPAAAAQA
[20] abbreviates: measured here: epithelial PC-3E GFP cell survival.
[21] abbreviates: measured here: mesenchymal TEM4-18 mCherry cell survival.
[22] abbreviates: MELAS cybrid survival, CellTiter-Glo 48 h, stronger effect = higher value.
Where [23] appears, read: Rieske KO mouse fibroblast survival, CellTiter-Glo 72 h.

Values joined by “and” are separate entries in the source; they are usually repeats but may differ in a detail not shown here. Equal values may be shown once. More than one record can exist for a structure, and the calls need not agree. Active and inactive are the calls of the source.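 The calls were made as follows, unless noted: active = thallium flux through the channel raised or lowered by more than 3 SD from vehicle-only wells, actives on both sides; inactive = the rest.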

Consider `NCCc1ccc(O)c(O)c1`, for which the nuclear beta-catenin stimulation in experiment [1] (at 10 µM) was 1.1% (inactive); in experiment [1] (stimulation, at 2 µM), 0.8%. Moreover, the insulin secretion stimulation in [2] was -3% (inactive). For the same molecule, the viability decrease in experiment [3] is 22.9% (inactive). Also, in experiment [4], the tube area decrease was 37.7% (inactive). For the same molecule, the GLP1 secretion stimulation in [5] was -0.9% (inactive). Besides, the inhibition of viability in experiment [6] is -9.7% (inactive). The viability decrease (inhibition) in experiment [7] is 79.9% (active); in [8], 11.6% (inactive). Further, in [9], the inhibition is -4.79% (inactive). The mean signal in experiment [10] was 263 (inactive). In addition, the red/green cell ratio (normalised) in experiment [11] was 1.02 (inactive) and 0.85 (inactive). In addition, the normalised cell number in [11] (setting [20]) is 1.41 and 1.02; in experiment [11] (setting [21]), 1.44 and 0.87. Moreover, the z-score in experiment [12] (setting [22]) is -0.31 (inactive) and 0.319 (inactive); in experiment [12] (setting [23]) it was 0.135 and -0.219. Also, in [13], the remaining NAD was 10 nM (inactive). Besides, the luciferase signal in [14] is 44 AU (inactive) and 204 AU (active). Besides, the log fold change Tl+ flux in experiment [15] is 0.0174 (inactive); in [16] it was 0.0356 (inactive); in experiment [17], 0.0459 (inactive); in experiment [18], 0.00195 (inactive); in [19], -0.0022 (inactive).
As for `CC(C)Cc1ccc(C(C)C(=O)O)cc1` (centres undefined), the nuclear beta-catenin stimulation in [1] (at 10 µM) is 0.3% (inactive); in experiment [1] (stimulation, at 2 µM) it was 1.7%. In addition, in experiment [2], the insulin secretion stimulation is -2.6% (inactive). Besides, the viability decrease in experiment [3] is -2.1% (inactive). The tube area decrease in experiment [4] is 0.9% (inactive). Besides, the GLP1 secretion stimulation in experiment [5] is 0.1% (inactive). The inhibition of viability in [6] is -7.8% (inactive). The viability decrease (inhibition) is 21.6% (inactive) in experiment [7] and 16.6% (inactive) in experiment [8]. For the same molecule, the inhibition in [9] is -4.32% (inactive). In addition, the mean signal in experiment [10] was 242 (inactive). For the same molecule, the red/green cell ratio (normalised) in experiment [11] is 1 (inactive). Further, the normalised cell number in experiment [11] (setting [20]) and in [11] (setting [21]) was 1.11 throughout. Also, the z-score in [12] (setting [22]) was 0.0693 (inactive) and -0.542 (inactive); in [12] (setting [23]), -0.22 and -1.3. For the same molecule, the remaining NAD in experiment [13] is 10 nM (inactive). Also, the luciferase signal in [14] is 24 AU (inactive). The log fold change Tl+ flux was 0.0419 (inactive) in experiment [15]; -0.0217 (inactive) in experiment [16]; 0.0321 (inactive) in experiment [17]; 0.0254 (inactive) in experiment [18]; -0.0267 (inactive) in experiment [19].
In the case of `COCCOC(=O)C1=C(C)NC(C)=C(C(=O)OC(C)C)C1c1cccc([N+](=O)[O-])c1` (centres undefined), the nuclear beta-catenin stimulation in experiment [1] (at 10 µM) is -0.6% (inactive); in experiment [1] (stimulation, at 2 µM), 1.2%. Besides, the insulin secretion stimulation in experiment [2] was -0.5% (inactive). In addition, in [3], the viability decrease was 46.2% (inactive). Further, in experiment [4], the tube area decrease is -1.2% (inactive). Moreover, the GLP1 secretion stimulation in experiment [5] was -0.1% (inactive). Moreover, the inhibition of viability in [6] was 77.9% (active). Also, the viability decrease (inhibition) in experiment [7] was 55.7% (active); in [8], 27.1% (inactive). Moreover, in experiment [9], the inhibition was 2.88% (inactive). Further, in experiment [10], the mean signal is 225 (inactive). The red/green cell ratio (normalised) in experiment [11] was 1.09 (inactive). Besides, the normalised cell number in experiment [11] (setting [20]) amounted to 1.07; in [11] (setting [21]) it was 1.17. Moreover, the z-score in experiment [12] (setting [22]) is -0.249 (inactive) and 1.31 (inactive) and 0.763 (inactive); in [12] (setting [23]), -0.137 and 1.51 and 1.35. The remaining NAD in experiment [13] is 10 nM (inactive). The luciferase signal in [14] is 48 AU (inactive). Also, the log fold change Tl+ flux in experiment [15] is -0.0169 (inactive); in experiment [16], 0.0464 (inactive); in [17], -0.122 (active); in [18], -0.126 (active); in experiment [19] it was 0.0377 (inactive).

Values taken from PubChem BioAssay.
